# Gal4-VP16 FLuc: VP16 counterscreen qHTS for inhibitors of ROR gamma transcriptional activity; Drosophila S2 Gal4-VP16 UAS-luciferase, luminescence, 20 h; Potency, µM (titrated, usually from 53.6 µM), actives largely listed as inhibitors; 310,000 tested, 3.5% active; AID 2546, 2010;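 also: Gal4-VP16 expression switched on by copper sulfate through the metallothionein promoter; nearly all actives have a fitted effect of over 50% in size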
# RORg inh: qHTS for inhibitors of ROR gamma transcriptional activity. Nuclear receptor ROR-gamma (Mus musculus), P51450. Drosophila S2 Gal4-RORgamma UAS-luciferase reporter, 20 h. Potency, µM (doses to about 53.6 µM), usual class: inhibitors. 310,000 tested, 5.4% active; also: nearly all actives have a fitted effect of over 60% in size
#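 Luciferase reporter read in Schneider cells carrying Gal4-RORγ (mouse) and UAS-Photinus luciferase; cells given compound 1 h before 700 uM copper sulfate induction, then incubated 20 h at ambient temperature.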
# Luc counter: Counterscreen for Luciferase (Kinase-Glo TM) Inhibition | Kinase-Glo luciferase, ATP luminescence, 8 min | Potency, µM (series often up to 38.3 µM), actives largely listed as inhibitors | 200,000 tested, 0.28% active | AID 1379, 2008; also: nearly all actives have a fitted effect of over 60% in size
#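 Luminescence was the read-out, taken after 8-minute incubation at ambient temperature. Luciferase turned over luciferin with 10 uM ATP in imidazole pH 7.2 buffer containing KCl, MgCl2, Tween 20 and BSA.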
# Numbers stand for hits; – = inactive; ? = inconclusive; · = not tested or not shown; [ ] = remark or other dose. Only some compounds are listed: those with a hit (about 6.2% of all), similar ones and a draw of the others. Calls follow the shape of the dose curve; as a rule, active = well fitted curve in the direction sought with a large enough effect; inconclusive = small, poorly fitted or top-dose-only effect, or another doubt; inactive = no such curve, though single readings can be large; an effect the other way counts as inactive or inconclusive.
SMILES,Gal4-VP16 FLuc,RORg inh,Luc counter
Cc1ccc(C)c(NC(=O)c2ccccc2NS(=O)(=O)c2cc([N+](=O)[O-])ccc2C)c1,14µM,?,–
CCc1ccccc1NC(=S)N(CCN(C)C)Cc1cccs1,–[10 µM],11.2µM,–
COc1ccc(NC(=S)Nc2ccc3nc(C)c(C)nc3c2)cc1,–,11.2µM,–
Cc1ccc(N(C(=O)c2csnn2)C(C(=O)NC2CCCCC2)c2ccncc2)c(C)c1 (stereo unspecified),–,–,·
CN(C(=O)COc1ccccc1C(=O)NCCOc1ccccc1)c1ccccc1,7.9µM,?,–
COc1ccc(C(=O)Nn2c(SCC(=O)NCC3CCCO3)nc3ccccc3c2=O)cc1 (stereo unspecified),?,7.1µM,?
Cc1ccc(C)c(NC2=C(Cl)C(=O)OC2OC(=O)c2ccco2)c1 (stereo unspecified),?,11µM,–
CCC(Sc1nc2ccccc2o1)C(=O)Nc1nnc(C)s1 (stereo unspecified),?,12.6µM,–
CCCCCCOc1ccc(N2C(=O)CC(N3CCN(CCN=CC4C(=O)CC(C)(C)CC4=O)CC3)C2=O)cc1 (stereo unspecified),–,–,–
O=C(CS(=O)Cc1ccccc1Cl)Nc1ccccc1Cl (stereo unspecified),–,–,–
O=C(O)c1ccc(N2CC3CC(C2)c2cccc(=O)n2C3)c(NC(=S)Nc2ccc(Cl)cc2Cl)c1 (stereo unspecified),–,–,–
CCNC(=O)NC(=O)C(C)Oc1ccc(Br)cc1Br (stereo unspecified),–,–,–
Cc1ccc(N/N=C(/Sc2nnnn2-c2ccccc2)C(=O)c2ccccc2)cc1,?,10µM,–
O=C(Nc1nc2ccccc2[nH]1)c1ccc(Cl)c(S(=O)(=O)N2CCCC2)c1,8.9µM,6.3µM,–
CC1=C(C)CS(=O)N(S(=O)(=O)c2ccc(Cl)cc2)C1 (stereo unspecified),6.3µM,?,–
Cc1n[nH]c(=S)n1/N=C/c1ccc(OCc2ccc(Cl)cc2)cc1,–,5.62µM,–
COc1ccc(-c2cc(N3C(=O)Nc4ccccc4N3O)n[nH]2)cc1OC,–,?,–
COc1cc(NS(=O)(=O)c2ccc(NC(=O)C34CC5CC(CC(C5)C3)C4)cc2)ncn1,–,–,–
COC(=O)CSc1nnc(C)n1-c1cccc(C#N)c1,–,–[10 µM],–
Cc1ccc(S(=O)(=O)O/N=C2\CCCc3ccccc32)cc1,–,–,–
NS(=O)(=O)c1ccc(CNC(=S)Nc2ccc(F)c(Cl)c2)cc1,?,–,·
Cc1ccc(CN=Cc2[nH]c3ccc(Br)c(Cl)c3c2O)cc1,?,13µM,–
CC(NC(=O)Cc1ccccc1)C(c1ccccc1)N1CCOCC1 (stereo unspecified),–,–,–
Cc1onc(-c2c(Cl)cccc2Cl)c1COC(=O)c1ccc(Cl)cc1[N+](=O)[O-],–,–,·
O=C(NCc1cccnc1)/C(=C\c1ccc(-c2cccc(Cl)c2)o1)S(=O)(=O)c1ccccc1,12.6µM,?,–
SMILES,Gal4-VP16 FLuc,RORg inh,Luc counter
CC(C)CCN(C)C1CCN(C(=O)Nc2c(F)cccc2F)CC1,–,–,–
Nc1nc(Nc2cccc(F)c2)nc(NCc2ccco2)c1[N+](=O)[O-],–,–,·
Oc1ccc(/C(Cc2ccc3ccccc3n2)=N\Nc2ccccc2)c(O)c1,–,–,·
N/C(=N\OC(=O)c1ccc2c(c1)OCO2)c1ccncc1,?,10µM,·
CCc1cc(-c2[nH]ncc2-c2ccc3c(c2)OCO3)c(O)cc1O,–,–,–
CCOCCCN(C(=O)Cn1nnc(-c2ccc(C)o2)n1)C(C(=O)NC1CCCC1)c1ccc(C)o1 (stereo unspecified),–,–,·
Cc1noc(C)c1C(=O)OCC(=O)NCCC1=CCCCC1,–,–,–
CC(=O)c1sc(N/N=C\c2ccc(Br)cc2)nc1C,?,?,–
O=C(NCC(=O)N(c1cccc(F)c1)C(C(=O)NC1CCCC1)c1cccnc1)c1ccco1 (stereo unspecified),–,–,·
O=C(COc1c(Br)cc(Br)cc1Br)N/N=C/c1ccco1,–,–,·
Cc1c(C(=O)OCC(=O)Nc2ccccc2OC(F)F)cccc1[N+](=O)[O-],–,–,–
Cc1ccnc(NC(=S)NC(=O)c2ccco2)c1,?,4.5µM,–
Cc1csc(NC(=O)CCNC(=O)c2ccccc2Cl)n1,–,–,–
CC1Oc2ccccc2C=C1/C=N/NC(=O)c1ccccc1 (stereo unspecified),?,–,–
CCCC(O)(CCN(C)C)c1ccc(OC)cc1 (stereo unspecified),–,–,–
CN(Cc1ccco1)c1ncncc1-c1cccc(NS(C)(=O)=O)c1,–,–,·
COc1ccc(NS(=O)(=O)c2cc(NC(=O)C3CC3)ccc2N2CCCCC2)cc1,–,–,–
CCCN(CC1CCCO1)C(=O)CCc1nnc(CCc2ccc(OC)cc2)o1 (stereo unspecified),–,–,·
COc1ccc(NC(C)C(=O)N/N=C/c2c(O)ccc3ccccc23)cc1 (stereo unspecified),3.5µM,1.6µM,·
Cc1ccsc1/C=N\NC(=O)c1cc(C(C)(C)C)[nH]n1,20µM,10µM,–
O=C(O)CNC(=S)N(Cc1ccccc1)Cc1cccs1,–,–,–
O=C(CNC(=O)c1ccc2c(c1)OCCO2)N/N=C/c1ccc(O)cc1O,–,–,–

# Screening results (PubChem BioAssay)
